Reference: the supplement of paper PMC8728848
Only a selection was taken, and the strongest signals are over-represented in it overall.

What was measured:
Test in all cases: glycan array binding signal (z-score within array); higher = stronger binding
Settings in all cases: glycan notation: IUPAC condensed, linker removed; mutation: N224Q
[1] = target: Gal(b1-4)GlcNAc(b1-3)Gal(b1-4)GlcNAc(b1-3)Gal(b1-4)GlcNAc(b1-3)Gal(b1-4)GlcNAc(b1-2)[Gal(b1-4)GlcNAc(b1-3)Gal(b1-4)GlcNAc(b1-3)Gal(b1-4)GlcNAc(b1-3)Gal(b1-4)GlcNAc(b1-6)]Man(a1-6)[Gal(b1-4)GlcNAc(b1-3)Gal(b1-4)GlcNAc(b1-3)Gal(b1-4)GlcNAc(b1-3)Gal(b1-4)GlcNAc(b1-2)Man(a1-3)]Man(b1-4)GlcNAc(b1-4)[Fuc(a1-6)]GlcNAc
Summary of the method: (§1)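 Arrays were curated from the Consortium for Functional Glycomics database, 3228 in total, and kept only where the protein sequence was available. Binding is expressed as a within-array Z-score. This score was averaged across arrays of the same protein sequence at different concentrations or buffers and across linkers, and negative values can be read as non-binding.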

[2] = target: Gal3S(b1-4)Glc
Summary of the method: as §1

[3] = target: GlcNAc(a1-4)Gal(b1-4)GlcNAc(b1-3)Gal(b1-4)Glc
Summary of the method: as §1

[4] = target: GlcNAc(b1-3)Gal(b1-4)GlcNAc(b1-3)Gal(b1-4)GlcNAc(b1-2)Man(a1-3)[GlcNAc(b1-3)Gal(b1-4)GlcNAc(b1-3)Gal(b1-4)GlcNAc(b1-2)Man(a1-6)]Man(b1-4)GlcNAc(b1-4)[Fuc(a1-6)]GlcNAc
Summary of the method: as §1

[5] = target: GlcNAc(b1-3)Gal(b1-4)GlcNAc(b1-3)Gal(b1-4)GlcNAc(b1-3)Gal(b1-4)GlcNAc(b1-2)[GlcNAc(b1-3)Gal(b1-4)GlcNAc(b1-3)Gal(b1-4)GlcNAc(b1-3)Gal(b1-4)GlcNAc(b1-6)]Man(a1-6)[GlcNAc(b1-3)Gal(b1-4)GlcNAc(b1-3)Gal(b1-4)GlcNAc(b1-3)Gal(b1-4)GlcNAc(b1-2)Man(a1-3)]Man(b1-4)GlcNAc(b1-4)[Fuc(a1-6)]GlcNAc
Summary of the method: as §1

[6] = target: GlcNAc(b1-3)Gal(b1-4)GlcNAc(b1-3)Gal(b1-4)GlcNAc(b1-3)Gal(b1-4)GlcNAc(b1-3)Gal(b1-4)GlcNAc(b1-2)Man(a1-3)[GlcNAc(b1-3)Gal(b1-4)GlcNAc(b1-3)Gal(b1-4)GlcNAc(b1-3)Gal(b1-4)GlcNAc(b1-3)Gal(b1-4)GlcNAc(b1-2)Man(a1-6)]Man(b1-4)GlcNAc(b1-4)[Fuc(a1-6)]GlcNAc
Summary of the method: as §1

[7] = target: GlcNAc(b1-3)[GlcNAc(b1-6)]Gal(b1-4)GlcNAc
Summary of the method: as §1

[8] = target: GlcNAc(b1-6)GalNAc
Summary of the method: as §1

[9] = target: Man(a1-2)Man(a1-3)[Man(a1-2)Man(a1-6)]Man(a1-6)[Man(a1-2)Man(a1-2)Man(a1-3)]Man(b1-4)GlcNAc(b1-4)GlcNAc
Summary of the method: as §1

[10] = target: Neu5Ac(a2-3)Gal(b1-3)GlcNAc(b1-2)Man
Summary of the method: as §1

[11] = target: Neu5Ac(a2-3)Gal(b1-4)GlcNAc(b1-2)[Neu5Ac(a2-3)Gal(b1-4)GlcNAc(b1-4)]Man(a1-3)[GlcNAc(b1-4)][Neu5Ac(a2-3)Gal(b1-4)GlcNAc(b1-2)[Neu5Ac(a2-3)Gal(b1-4)GlcNAc(b1-6)]Man(a1-6)]Man(b1-4)GlcNAc(b1-4)GlcNAc
Summary of the method: as §1

[12] = target: Neu5Ac(a2-3)Gal(b1-4)GlcNAc(b1-3)Gal(b1-4)[Fuc(a1-3)]GlcNAc
Summary of the method: as §1

[13] = target: Neu5Ac(a2-3)Gal(b1-4)[Fuc(a1-3)]GlcNAc
Summary of the method: as §1

[14] = target: Neu5Ac(a2-3)Gal(b1-4)[Fuc(a1-3)]GlcNAc(b1-2)Man
Summary of the method: as §1

[15] = target: Neu5Ac(a2-6)Gal
Summary of the method: as §1

[16] = target: Neu5Ac(a2-6)Gal(b1-4)GlcNAc(b1-2)[Neu5Ac(a2-6)Gal(b1-4)GlcNAc(b1-6)]Man(a1-6)[Neu5Ac(a2-6)Gal(b1-4)GlcNAc(b1-2)Man(a1-3)][GlcNAc(b1-4)]Man(b1-4)GlcNAc(b1-4)GlcNAc
Summary of the method: as §1

[17] = target: Neu5Ac(a2-6)Gal(b1-4)GlcNAc(b1-3)Gal(b1-3)GlcNAc
Summary of the method: as §1

[18] = target: Neu5Ac(a2-6)GalNAc(b1-4)GlcNAc
Summary of the method: as §1

[19] = target: Neu5Ac(a2-6)GlcNAc(b1-4)GlcNAc
Summary of the method: as §1

[20] = target: Neu5Gc(a2-3)Gal(b1-4)[Fuc(a1-3)]GlcNAc
Summary of the method: as §1

B1: AAL (Aleuria aurantia) (protein)
chain: MPTEFLYTSKIAAISWAATGGRQQRVYFQDLNGKIREAQRGGDNPWTGGSSQNVIGEAKLFSPLAAVTWKSAQGIQIRVYCVNKDNILSEFVYDGSKWITGQLGSVGVKVGSNSKLAALQWGGSESAPPNIRVYYQKSNGSGSSIHEYVWSGKWTAGASFGSTVPGTGIGATAIGPGRLRIYYQATDNKIREHCWDSNSWYVGGFSASASAGVSIAAISWGSTPQIRVYWQKGREELYEAAYGGSWNTPGQIKDASRPTPSLPDTFIAANSSGNIDISVFFQASGVSLQQWQWISGKGWSIGAVVPTGTPAGW
- glycan array binding signal (z-score) [1]: -0.229
- glycan array binding signal (z-score) [2]: -0.321
- glycan array binding signal (z-score) [3]: -0.318
- glycan array binding signal (z-score) [4]: 2.92
- glycan array binding signal (z-score) [5]: -0.085
- glycan array binding signal (z-score) [6]: 1.97
- glycan array binding signal (z-score) [7]: -0.322
- glycan array binding signal (z-score) [8]: -0.325
- glycan array binding signal (z-score) [9]: -0.312
- glycan array binding signal (z-score) [10]: -0.311
- glycan array binding signal (z-score) [11]: -0.327
- glycan array binding signal (z-score) [12]: -0.32
- glycan array binding signal (z-score) [13]: 0.758
- glycan array binding signal (z-score) [14]: 0.186
- glycan array binding signal (z-score) [15]: -0.314
- glycan array binding signal (z-score) [16]: -0.303
- glycan array binding signal (z-score) [17]: -0.324
- glycan array binding signal (z-score) [18]: -0.323
- glycan array binding signal (z-score) [19]: -0.327
- glycan array binding signal (z-score) [20]: 0.052
